These results are taken from PubChem BioAssay AID651789 (National Center for Advancing Translational Sciences (NCATS), 2012).

Results filed as inconclusive are left out. Unmarked numbers belong to inactive results. Calls of active or inactive are those of the source. Calls come from the whole dose curve; as a rule, active = well fitted inhibition curve with a large enough effect; inconclusive = small, poorly fitted or top-dose-only effect; inactive = no such curve, though single readings can be large or run the other way.
Potency is the fitted concentration of half-maximal effect.

This assay is described as follows: Acumen qHTS Assay for Inhibitors of the mTORC1 Signaling Pathway in WT MEF Cells: Hit Validation.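 For activity change, negative = inhibition: phospho-rpS6 Ser235/236 immunofluorescence normalised to propidium iodide cell stain; percent of cells above a cutoff set by 7.5 nM rapamycin treated wells.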 Note: nearly all actives have a fitted effect of over 60% in size. To be noted: Acumen imaging; series mostly up to 37.3 µM; activity change, negative = inhibition: at the top concentration. A digest of the protocol:
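Read-out is immunofluorescent phospho-rpS6 (Ser235/236) normalised to PI-stained cell number, reported as % active cells using a 7.5 nM rapamycin threshold. Cells: WT or Tsc2-/-, p53-/- MEFs, compound-exposed 24 h at 37C; PI count also tracks viability.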
In general terms: qHTS replaces the single test concentration by a dilution series.
For `COc1ccc(OC)c(NC(=O)c2nnn(CC(=O)Nc3ccc(C(C)C)cc3)c2N)c1`, the “activity change, negative = inhibition” value was -1.53%. Still for that read-out and setting: the same measure for `O=C(Nc1ccc2nc(SCC(=O)N3CCCc4ccccc43)sc2c1)c1ccccc1F`: -24.5%.

For the molecule `O=S(=O)(NCc1nc2cccnc2n1Cc1ccccc1Cl)c1ccc(F)c(Cl)c1`, the “activity change, negative = inhibition” value is -18.5%. The same measure, in the same setting: the same measure for `O=C(CSc1nc2c([nH]c3ccccc32)c(=O)n1-c1ccc(F)cc1)NC1CCCCC1`: -19%; for `O=S(=O)(c1ccccc1)n1nc(-c2ccc(Cl)cc2)nc1NCc1ccccc1`: -20.8%. On the same count and under the same terms, the same measure for `Oc1ccc(NCc2ccccc2OCc2ccc(Cl)cc2)cc1`: 4.43%. Still for that read-out and setting: the same measure for `COc1ccccc1NC(=O)CSc1ccc(-c2ccccn2)nn1`: -12.8%. `CCOc1ccccc1NC(=O)Cn1c(=O)n(CCC(=O)NCc2ccc3c(c2)OCO3)c(=O)c2ccccc21`: the “activity change, negative = inhibition” value is 3.05%. On the same count and under the same terms, the same measure for `CCc1ccc2ncc(S(=O)(=O)c3ccc(Cl)cc3)c(N3CCN(CC)CC3)c2c1`: 6.8%; for `Cc1ccc(Nc2nnc(-c3ccc(C)c(S(=O)(=O)N4CCOCC4)c3)c3ccccc23)c(C)c1`: -0.763%; for `CC(C)c1ccc(NS(=O)(=O)c2ccc3nc(-c4ccccc4)[nH]c3c2)cc1`: 6.87%. With `O=C(C1CCN(c2nc3ccccc3[nH]2)CC1)N1CCN(c2cccc(Cl)c2)CC1`, the “activity change, negative = inhibition” value is 2.04%. Turning to `CCCC1=Nc2cc(C(=O)NCc3ccccc3)ccc2Sc2ccccc21`, the Potency was 2.61 µM (active). On the same count and under the same terms, the result for `COc1ccc(NC(=O)c2ccc3c(=O)n4nc(Nc5cc(C)ccc5C)sc4nc3c2)cc1` reads 2.93 µM (active).

Consider `CCC1CN(C(=O)NCc2ccc(F)cc2)c2cc(C)ccc2O1` (stereo unspecified), for which the “activity change, negative = inhibition” value is -4.58%. For the molecule `Cc1cn([C@H]2C[C@H](N=[N+]=[N-])[C@@H](CO)O2)c(=O)[nH]c1=O`, the “activity change, negative = inhibition” value was -13.6%.
